Among the data in PubChem BioAssay (NCI) are growth values, retold here.

Holding throughout (experiment): NCI-60 one-dose screen, 48 h (100 = growth as untreated, 0 = no growth, -100 = all killed)
Common to all, as to conditions: 10 µM unless noted

Assay [1] deals with SR leukemia.
Assay [2] concerns RPMI-8226 leukemia.
In assay [3] the test system is OVCAR-8 ovarian.
The test system of assay [4] is OVCAR-5 ovarian.
The test system of assay [5] is OVCAR-4 ovarian.
In assay [6] the test system is SK-OV-3 ovarian.
Assay [7] has as its system IGROV1 ovarian.
Assay [8] relates to OVCAR-3 ovarian.
Assay [9] concerns HS 578T breast.
The subject of assay [10] is NCI/ADR-RES ovarian.
In assay [11] the test system is T-47D breast.
Assay [12] relates to BT-549 breast.
The test system of assay [13] is SW-620 colon.
Assay [14] deals with MCF7 breast.
In assay [15] the test system is HCT-116 colon.
The subject of assay [16] is HCC-2998 colon.
The test system of assay [17] is KM12 colon.
Assay [18] has as its system MDA-MB-435 melanoma.

This is part of a sample that, as a whole, favours compounds with a hit. Of some 83,000 tested, about 20% had one in any assay.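 Growth was measured after 48 h exposure to one concentration of compound in 96-well plates. Values under 10 count as active.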 A number with no mark means an inactive call. Calls of active or inactive are those of the source.

As to `COc1cc2oc(-c3cccc(NC(=O)c4ccc5c(c4)OCO5)c3)cc(=O)c2c(OC)c1OC`, the growth in assay [1] was 11.5%; in assay [2], -53.7% (active); in assay [3] it was 46.3%; in assay [4], 93.9%; in assay [5], 58.1%; in [6], 98.1%. Also, the growth was 47% in assay [7]; 53% in [8]; 45.2% in assay [9]; 57.6% in assay [10]; 26.3% in assay [11]; 41.4% in [12]. Further, the growth was 64% in assay [13]; 43.6% in [14]; 35.5% in [15]; 53.1% in assay [16]; 51.3% in assay [17].
Consider `C#CC#CC#CC#CC#CC#CC#CC#CCC1OCC(COC(=O)O[C@@H](C(=O)O[C@H]2C[C@@]3(O)[C@@H](OC(=O)c4ccccc4)[C@@H]4[C@]5(OC(C)=O)CO[C@@H]5C[C@H](O)[C@@]4(C)C(=O)[C@H](OC(C)=O)C(=C2C)C3(C)C)[C@@H](NC(=O)c2ccccc2)c2ccccc2)O1` (stereo partly specified), for which the growth is 12.4% in assay [1]; 7.03% (active) in assay [2]; 14.8% in assay [3]; 18.8% in assay [4]; 59.5% in assay [5]; 41.9% in assay [6]. Moreover, the growth in [7] was 22.2%; in [8], 4.93% (active); in assay [9], -4.44% (active); in [10] it was 93.5%; in [11] it was 36.6%; in assay [12], 14.5%. Besides, the growth in assay [18] was -73.5% (active); in assay [14], 16.1%; in assay [15], 9.48% (active); in assay [16] it was 1.97% (active); in [17], 6.73% (active).
`O=C(CSc1nc2ccc([N+](=O)[O-])cc2[nH]1)Nc1ccc(Br)cc1`: the growth is 22.9% in assay [1]; 6.95% (active) in assay [2]; 52.5% in [3]; 85.7% in assay [4]; 34.4% in assay [5]; 44.7% in assay [6]. Moreover, the growth in [7] was 63.8%; in [8] it was 39.3%; in [9] it was 78.7%; in [10], 59.3%; in [11], 8.75% (active); in assay [12] it was 50.4%. The growth in assay [18] is 46.5%; in assay [14], 64.5%; in [15] it was 28.2%; in assay [16], 79.6%; in assay [17], 56.2%.
Regarding `C=C(CO)[C@@H]1CC[C@]2(COC3CCCCO3)CC[C@]3(C)[C@H](CC[C@@H]4[C@@]5(C)C=C(C=O)C(=O)C(C)(C)[C@@H]5CC[C@]43C)[C@@H]12` (stereo partly specified), the growth in [1] is -49.9% (active); in assay [2], -35% (active); in assay [3] it was -69% (active); in [4] it was -75.5% (active); in assay [5], -63.8% (active); in assay [6], -95.8% (active). For the same compound, the growth in assay [7] is -78.8% (active); in assay [8], -68.8% (active); in [9], -52.3% (active); in assay [10], -37.5% (active); in assay [11], -80.3% (active); in assay [12], -88.6% (active). Moreover, the growth in [13] was -64.6% (active); in [14] it was -73.2% (active); in [15], -89.3% (active); in assay [16] it was -87.5% (active); in assay [17], -43% (active).
In the case of `O=C1c2cc3c(cc2-c2c1c1ccc(Cl)cc1c(=O)n2C[C@H](O)CO)OCO3`, the growth in assay [1] was -2.7% (active); in [2] it was -11.9% (active); in [3] it was 3.37% (active); in [4] it was -7.3% (active); in assay [5], 4.86% (active); in assay [6], -2% (active). In addition, the growth in [7] was 8% (active); in assay [8], -17.3% (active); in assay [9] it was 26.2%; in assay [10], 3.2% (active); in assay [11], -6.44% (active); in assay [12], 1.39% (active). In addition, the growth is -59.7% (active) in assay [18]; -1.79% (active) in [14]; -25.6% (active) in assay [15]; 4.32% (active) in [16]; -14.4% (active) in [17].
`COc1ccc(Cc2nnc(Nc3nc4ccccc4s3)s2)cc1`: the growth is 60.6% in assay [1]; 107% in assay [2]; 103% in [3]; 89.1% in assay [4]; 105% in assay [5]; 115% in assay [6]. Also, the growth in [7] is 94%; in assay [8], 103%; in assay [9], 94.6%; in assay [10], 95.7%; in assay [11], 113%; in assay [12], 99.6%. Besides, the growth is 97.8% in [13]; 105% in [14]; 104% in assay [15]; 103% in assay [16]; 102% in [17].
On to `O=C1OCC2=C1C(c1cccc(F)c1)c1cc3c(cc1N2CCO)OCO3` (stereo unspecified), for which the growth in assay [1] is 16.7%; in [2], 17.5%; in assay [3], 34.5%; in [4], 63.6%; in assay [5] it was 57.3%; in assay [6], 19.5%. The growth was 40% in assay [7]; 2.41% (active) in assay [8]; 17.8% in [9]; 25.4% in [10]; 21.3% in assay [11]; 32.8% in assay [12]. Besides, the growth in assay [13] was 15.8%; in assay [14] it was 20%; in assay [15] it was 18.2%; in assay [16] it was 77%; in assay [17], 25.3%.
For `CN1CCN(Cc2ccc(NC(=O)c3cncc(C#Cc4cnn5ccccc45)c3)cc2C(F)(F)F)CC1`, the growth in assay [1] is -21.2% (active); in assay [2], -17.5% (active); in assay [3] it was 9.77% (active); in [4] it was 4.3% (active); in assay [5], -2.15% (active); in [6] it was 15.5%. Besides, the growth was 3.17% (active) in assay [7]; 0.315% (active) in assay [8]; -15.4% (active) in assay [9]; -6.37% (active) in [10]; 35.5% in [11]; 41% in assay [12]. In addition, the growth was 6.02% (active) in assay [18]; 0.711% (active) in assay [14]; 4.92% (active) in assay [15]; -19.1% (active) in assay [16]; 0.221% (active) in [17].
